Measured values as given in the supplement of paper PMC6555819.

How the values were obtained:
Assay in all cases: PBM binding z-score (relative to random genomic background probes); higher = stronger binding; sequences stand for … in GC…GCGATTGACAGCGTAGAATGAAGG
[1] = test system: FXR:RXRa (NR concentration 270 nM, RXRa partner concentration 90 nM)
Method in brief: (§1)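 Ligand-free nuclear receptor dimers were applied to custom Agilent 4×180K protein-binding microarrays whose double-stranded probes carried direct-repeat seeds, single-nucleotide variants, half-site ablations and random human genomic background sequences in 34-nt variable regions. Incubation lasted 1 h. Binding z-scores were computed against the random background probes from regression-normalized fluorescence.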

[2] = test system: LXRa:RXRa (NR concentration 270 nM, RXRa partner concentration 90 nM)
Method in brief: as §1

[3] = test system: LXRa homodimer (NR concentration 270 nM)
Method in brief: as §1

[4] = test system: LXRb:RXRa (NR concentration 270 nM, RXRa partner concentration 90 nM)
Method in brief: as §1

[5] = test system: LXRb homodimer (NR concentration 270 nM)
Method in brief: as §1

[6] = test system: PPARa:RXRa (NR concentration 270 nM, RXRa partner concentration 90 nM)
Method in brief: as §1

[7] = test system: PPARg:RXRa (NR concentration 180 nM, RXRa partner concentration 90 nM)
Method in brief: as §1

[8] = test system: PPARg:RXRa 270nM:90nM, anti-RXR (NR concentration 270 nM, RXRa partner concentration 90 nM)
Method in brief: as §1

[9] = test system: PPARg:RXRa 30nM:10nM, anti-RXR (NR concentration 30 nM, RXRa partner concentration 10 nM)
Method in brief: as §1

[10] = test system: PPARg:RXRa 90nM:30nM, anti-RXR (NR concentration 90 nM, RXRa partner concentration 30 nM)
Method in brief: as §1

[11] = test system: PPARg:RXRa DBDmut IVT, anti-RXR (DBD mutation: RXRa K156A/R161A, NR concentration 270 nM, RXRa partner concentration 90 nM)
Method in brief: as §1

[12] = test system: PPARg:RXRa IVT, anti-PPARg (NR concentration 270 nM, RXRa partner concentration 90 nM)
Method in brief: as §1

[13] = test system: PPARg DBDmut:RXRa IVT, anti-PPARg (DBD mutation: PPARg1 K132A/R137A, NR concentration 270 nM, RXRa partner concentration 90 nM)
Method in brief: as §1

[14] = test system: PPARg DBDmut IVT, anti-PPARg (DBD mutation: PPARg1 K132A/R137A, NR concentration 270 nM)
Method in brief: as §1

[15] = test system: PPARg homodimer (NR concentration 180 nM)
Method in brief: as §1

[16] = test system: PXR:RXRa (NR concentration 270 nM, RXRa partner concentration 90 nM)
Method in brief: as §1

[17] = test system: PXR homodimer (NR concentration 270 nM)
Method in brief: as §1

[18] = test system: RARa:RXR (NR concentration 270 nM, RXRa partner concentration 90 nM)
Method in brief: as §1

[19] = test system: RARa homodimer (NR concentration 270 nM)
Method in brief: as §1

[20] = test system: RARb:RXRa (NR concentration 270 nM, RXRa partner concentration 90 nM)
Method in brief: as §1

Sequence | PBM binding z-score [1] | PBM binding z-score [2] | PBM binding z-score [3] | PBM binding z-score [4] | PBM binding z-score [5] | PBM binding z-score [6] | PBM binding z-score [7] | PBM binding z-score [8] | PBM binding z-score [9] | PBM binding z-score [10] | PBM binding z-score [11] | PBM binding z-score [12] | PBM binding z-score [13] | PBM binding z-score [14] | PBM binding z-score [15] | PBM binding z-score [16] | PBM binding z-score [17] | PBM binding z-score [18] | PBM binding z-score [19] | PBM binding z-score [20]
CGATCGAGGGCATGAGTTGATAGCAAATGCCGAT | 0.233 | -0.0163 | -0.798 | -0.0334 | -1.04 | 1.22 | 1.17 | 1.29 | -0.0363 | 0.755 | 2.46 | 1.93 | -0.505 | -0.163 | 0.296 | 0.228 | -0.306 | 0.106 | -0.984 | 1.94
TCTTGTAGATCATCAGGTTAAGAAAGCTGGCCAA | 0.48 | 0.703 | 0.27 | 0.642 | -0.0532 | 0.993 | -0.352 | 1.6 | 2.71 | 1.98 | 2.18 | 1.18 | 1.16 | 0.736 | 0.119 | 0.47 | -0.117 | 0.63 | 0.422 | 0.398
AGAACGAGGGCAATGAGTTGATAGGACGGGTGGC | 0.234 | 0.0995 | -0.497 | -0.197 | -0.468 | 1.05 | 1.48 | 0.681 | 0.137 | 0.397 | 3.48 | 2.09 | 0.826 | 0.0416 | -0.0695 | 1.12 | 5.45 | 0.114 | -0.321 | 2
ATCTCTAGGTAACCTAGTTCAGTGAATGCCGAAC | 0.745 | 1.07 | 0.16 | 1.26 | 0.421 | 2.24 | 1.69 | 1.42 | 0.221 | 0.568 | 4.08 | 4.62 | 1.92 | 1.24 | 1.02 | 1.02 | 0.262 | 0.692 | 0.202 | 0.704
GCTCGGAGGACAAGGTCTGAGCTTTGTCCGTAGA | -0.67 | -0.493 | -0.867 | -0.602 | -1.01 | -0.36 | -1.05 | -0.462 | -1.11 | -1 | -0.275 | -0.493 | -0.968 | -1.01 | -0.929 | -0.656 | -0.919 | -0.399 | -1.72 | 0.963
GCTAGTTGGTCAGCAAAAGGTCACACACCGGTCG | 3.17 | 4.15 | 4.08 | 3.94 | 0.516 | 4.17 | 2.48 | 4.05 | 1.79 | 3.39 | 0.999 | 2.88 | -0.1 | -0.835 | 4.56 | 5.02 | 1.32 | 5.74 | 2.26 | 4.37
CGAACTAGGTCAGAACAGGACAGTGATGGATGAT | 1.29 | 0.678 | 0.233 | 0.327 | -0.482 | 2.91 | 5.11 | 4.36 | 2 | 3.37 | 6.82 | 7.04 | 3.7 | 2.44 | 1.38 | 0.583 | 0.0168 | 1.39 | 0.336 | 2.66
TCAGACAGGTGAAGGTAACTCCGGTACGCAGTCG | 0.787 | 2.08 | -0.352 | 0.966 | -0.314 | 1.21 | 0.509 | 2.09 | 3.78 | 2.96 | 2.59 | 1.09 | -0.276 | -0.342 | 0.498 | 0.475 | -0.04 | 0.651 | 0.0905 | 1.1
GCTGTTAGGTCAACTGATGGTCAGCTAAAGCTCG | 4.8 | 3.67 | 0.551 | 2.5 | 1.02 | 3.78 | 2 | 2.74 | 0.501 | 1.61 | 4.04 | 2.94 | 0.716 | 0.227 | 3.51 | 2.32 | -0.291 | 3.69 | 0.121 | 4.4
CTACCAAGCTGAACAAGGTCGTTGATTACTATTC | 0.51 | 0.731 | 0.686 | 1.31 | -0.0286 | 0.706 | -0.00663 | 0.00986 | -0.206 | -0.336 | 0.107 | -0.452 | 0.163 | 0.158 | 0.308 | 1.39 | 1.02 | 1.31 | 0.561 | 0.523
CGAACTAGGTCAGGGACAGTGAATCTCCGCACGC | 1.19 | 0.726 | -0.107 | 0.458 | -0.639 | 3.59 | 5.89 | 4.71 | 2.38 | 4.17 | 7.43 | 7.24 | 1.27 | 0.491 | 0.781 | 0.326 | -0.0952 | 0.867 | -0.305 | 3.18
TGAATGAGGTTCTAAGATCAGGGAACGTTGCAAA | -0.725 | -0.693 | -0.989 | -0.763 | -0.398 | -0.344 | -0.0951 | -0.03 | -0.103 | 0.161 | -0.614 | 0.0916 | -0.614 | -0.528 | -0.83 | -0.331 | -0.563 | -0.599 | -0.564 | -0.67
AGAATGAGGTTATACGGAGATCAGGGAAGAAAGT | 2.36 | 1.94 | 0.0841 | 1.7 | 0.0612 | 3.29 | 1.7 | 2.04 | 0.685 | 1.45 | 2.35 | 2.05 | 1.14 | 0.774 | 0.836 | 1.25 | 0.96 | 1.74 | 0.352 | 1.5
ATCTCTATGTAACCAAGTTCAGTGAATGCCGAAC | 0.239 | 0.344 | 0.727 | 0.489 | 0.572 | 0.351 | 0.288 | 0.822 | 0.337 | 0.387 | -0.0629 | 0.707 | 0.85 | 1.12 | 0.121 | 1.66 | 1.51 | 0.419 | 0.407 | 0.755
TCGAGTAGGTTAGTCGGGGCATTCACCCAACATA | 0.0292 | 0.103 | -0.165 | 0.627 | -0.651 | 0.713 | 0.0859 | 0.905 | 0.99 | 0.993 | 2.26 | 1.7 | -0.581 | -0.56 | 0.252 | 0.243 | -0.193 | 0.377 | 0.343 | 0.447
CCTCGGAGGACAACAGGAGGTCAGAGATGCCAGA | 1.06 | 1.85 | 2.02 | 1.36 | -0.479 | 2.08 | 0.895 | 0.272 | -0.499 | -0.289 | -0.0162 | 0.314 | -0.377 | -1.49 | 1.1 | 2.04 | 0.508 | 2.05 | 0.885 | 2.8
CCGACTGGGGCAACGTTACCATAACGCACAGCCA | -0.667 | -0.521 | -0.397 | -0.465 | -1.01 | 0.0876 | 1.64 | 0.667 | -0.502 | -0.136 | 4.02 | 3.62 | -0.725 | -0.25 | -0.224 | -0.885 | -0.271 | -0.695 | -0.177 | 0.224
ATCGAAAAGTCGAGGTGAGTATAGAGAAAGGGAA | 0.304 | 0.67 | -0.216 | -0.238 | -0.0548 | 0.326 | 0.344 | -0.139 | 0.203 | -0.312 | -0.205 | 0.704 | 1.25 | -0.338 | 0.107 | -0.235 | 0.048 | 0.0313 | -0.268 | 0.639
TCGGCTAGGTCAACGATGGTCAGCTAATCTGCTA | 3.23 | 2.31 | -0.307 | 1.72 | -0.717 | 3.14 | 1.75 | 2.37 | 1.62 | 2.03 | 3.13 | 3.06 | -0.836 | -0.603 | 1.19 | 1.58 | -0.468 | 2.04 | -0.329 | 3.97
